# According to PubChem BioAssay (NCI):
# The panel holds about 83,000 compounds, 20% with a hit somewhere; the sample as a whole holds those more often.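 The test compound was applied at a single concentration to cells in 96-well plates for 48 hours, and percent growth was recorded.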 The source made the active and inactive calls. The calls were made as follows: active = growth percent below 10; inactive = the rest.
# Tested on: HL-60(TB) leukemia
# Test: NCI-60 one-dose screen, 48 h (100 = growth as untreated, 0 = no growth, -100 = all killed)
# Conditions: 10 µM unless noted
row,SMILES,growth
1,COc1ccc(NC(=O)c2sc3nc(C(C)C)ccc3c2N)cc1,66.3% (inactive)
2,O=S(=O)(Nc1ncccn1)c1ccc(-n2c(-c3ccccc3)nc(-c3ccccc3)c2-c2ccccc2)cc1,95.5% (inactive)
3,Nc1nc(C(F)(F)F)cs1,102% (inactive)
4,COc1ccc(-c2cc(-c3cc(OC)c(OC)c(OC)c3)[nH]c(=O)c2C#N)cc1,102% (inactive)
5,C=C1CCC2C3(C)COC(c4ccc(F)cc4)OC3CCC2(C)C1C/C=C1/C(=O)OCC1O (stereo not drawn),0.0909% (active)
6,Cc1cc(C2(c3cc(C)c(OCC(O)CNc4c(C)n(C)n(-c5ccccc5)c4=O)cc3C(C)C)OC(=O)c3ccccc32)c(C(C)C)cc1OCC(O)CNc1c(C)n(C)n(-c2ccccc2)c1=O (stereo not drawn),0.434% (active)
7,COc1ccc(-c2nc3ccc(C(=O)NN4C(=O)c5ccc([N+](=O)[O-])cc5C4=O)cc3[nH]2)cc1,104% (inactive)
8,NS(=O)(=O)c1ccc(NC(=O)CSc2ccc(-c3ccccc3)nn2)c(Br)c1,99.2% (inactive)
9,CC1(C)CC(=O)C2=C(C1)N(Cc1ccc(C(=O)O)cc1)C1=C(C(=O)CC(C)(C)C1)C2c1ccc(Cl)cc1,107% (inactive)
10,Cc1cccc2cc(-c3cc(-c4ccccc4)nc(=S)[nH]3)c(Cl)nc12,58.9% (inactive)
11,CCCn1c(=O)c2[nH]c(-c3ccc(OCc4nc5ccccc5[nH]4)cc3)nc2n(CCC)c1=O,85.3% (inactive)
12,Cn1cc(-c2cc3nc(-c4cn(C)c5ncc(Br)cc45)cc(N)n3n2)c2cc(Cl)ccc21,-62.4% (active)
13,O=C1N/C(=N\c2nccs2)S/C1=C\c1ccc([N+](=O)[O-])cc1,5.47% (active)
14,C=C1CC[C@@H]2[C@]3(C)COC(c4cn[nH]c4-c4ccc(F)cc4)O[C@@H]3CC[C@@]2(C)[C@@H]1C/C=C1/C(=O)OCC1O (stereo partly drawn),-21.7% (active)
15,CCCCSc1nc(Nc2ccc(/C(C)=N/NC(N)=S)cc2)c(C#N)c(-c2ccc(F)cc2)n1,90.7% (inactive)
16,COc1ccc(-c2cc(-c3cc(C(=O)c4ccccc4)n4ccc(C)cc34)nc(N)c2C#N)cc1,99.7% (inactive)
17,COc1ccc(Nc2ncnc3sc4c(c23)CCN(Cc2ccccc2)C4)cc1,68.2% (inactive)

row,SMILES,growth
1,Cc1ccccc1[C@H]1C(C(=O)c2ccc(Cl)cc2)C2(N[C@@H]1c1ccccc1)C(=O)Nc1ccc(Br)cc12 (stereo partly drawn),-1.57% (active)
2,COc1cccc(/C=N/NC(=O)c2ccc3nc(-c4ccc(Cl)cc4)[nH]c3c2)c1O,-43.4% (active)
3,O=c1oc2ccc(-c3ccc(F)cc3F)cc2c(=O)n1-c1ccc(F)c(Cl)c1,-40.3% (active)
4,CC1=C(C(=O)OCc2ccccc2)C(c2ccc(-n3cncn3)cc2)n2c(nc3ccccc32)N1 (stereo not drawn),8.84% (active)
5,COC(OC)C1=C(C)OC(N)=C(C#N)C12C(=O)Nc1ccccc12 (stereo not drawn),67.6% (inactive)
6,NS(=O)(=O)c1ccc(-n2cc(-c3cccc(NC(=O)c4cc(C(F)(F)F)cc(C(F)(F)F)c4)c3)nn2)cc1,63.4% (inactive)
7,COc1ccc(-c2cc(C)nc3[nH]c(=O)sc23)cc1,75.6% (inactive)
8,Nc1nnc(-c2cncc(Br)c2)c(-c2c[nH]c3ccc(Br)cc23)n1,36.7% (inactive)
9,COC(=O)c1cc(C(C)=O)n2c3ccccc3c3ccccc3c12,101% (inactive)
10,COc1ccc(C2c3sc4ccc(C)cc4c3Oc3nc[nH]c(=O)c32)cc1 (stereo not drawn),85.2% (inactive)
11,CN(C)CCn1c2ccccc2c2nc3cc(C(F)(F)F)ccc3nc21,24.7% (inactive)
12,CN(C)c1ccc(/C=C/C(=O)c2ccc(NC(=O)CN3C(=O)NC(C)(c4ccccc4)C3=O)cc2)cc1 (stereo not drawn),47.5% (inactive)
13,CN1CCN(Cc2ccc(NC(=O)c3cncc(C#Cc4cnc5ccc(N[C@H]6CCOC6)nn45)c3)cc2C(F)(F)F)CC1,-54.4% (active)
14,Cc1ncsc1-c1ccc(CNC(=O)[C@@H]2C[C@@H](O)CN2C(=O)[C@@H](NC(=O)C2(F)CC2)C(C)(C)C)c(OCCOCCOCCOCCOc2nc(Nc3cc(S(C)(=O)=O)ccc3N[C@@H](c3cccc4c3OC(F)(F)O4)c3ncccc3Cl)nc(N3CCNCC3)n2)c1,72% (inactive)
15,O=C(Nc1cccc([N+](=O)[O-])c1)Nc1cccc([N+](=O)[O-])c1,92.4% (inactive)
16,CCCCNC(=S)Nc1ccc(OCc2nc3ccc(Cl)cc3[nH]2)cc1,13% (inactive)
